Measured values published in PubChem BioAssay.

Experiment: probe aCHRDL2 binding to arrayed compounds – biochemical, biotinylated probe, 635/667 nm fluorescence, primary screen (AID 1100)
Conditions: small-molecule microarray, higher = more signal

| Structure (SMILES) | composite z-score |
| --- | --- |
| COc1cc(NN2C(C(O)c3ccc(I)cc3)C=CC3C(=O)N(c4ccccc4)C(=O)C32)cc(OC)c1OC (stereo unspecified) | 1.04 |
| CN(C)CCCC[C@@H]1NC(=O)[C@@H]2C[C@H](C(=O)O)[C@H](c3cccc(OCCO)c3)N2C1=O | -0.165 |
| CN1C(=O)C2C=CC(C(O)c3cc(C(F)(F)F)cc(C(F)(F)F)c3)N(Nc3ccccc3)C2C1=O (stereo unspecified) | 0.0811 |
| C=C(/C(=C/C[C@H](OC(=O)c1ccncc1)c1ccccc1OCCO)c1cnc2ccccc2c1)C(C)C | 0.37 |
| COC(=O)[C@@]1(Cc2ccccc2CN=[N+]=[N-])N=C(c2ccc(OCCCO)cc2)O[C@H]1c1ccccc1 | 0.966 |
| C=CCC(OC(C)=O)[C@@H]1[C@@H](N(Cc2cccc3ccccc23)C(=O)c2ccc(-c3ccccc3)cc2)c2cc(OCCCO)ccc2N1C(=O)c1ccc(-c2ccccc2)cc1 (stereo partly specified) | 0.75 |
| COC(=O)[C@@]1(Cc2ccc(F)cc2)[C@H]2c3cc(C(=O)N(C)C)n(Cc4c(CO)[nH]cc(C)c4=O)c3C[C@H]2CN1C(=O)c1ccccc1 | 0.721 |
| CN(C)C(=O)[C@]1(CCS(=O)(=O)c2ccccc2)N=C(c2ccc(OCCCO)cc2)O[C@@H]1c1ccccc1 | 0.515 |
| CC(C)OC(=O)CC(=O)CC(O)c1ccc([N+](=O)[O-])cc1 (stereo unspecified) | 1.14 |
| CCN(CC)c1ccc(N2CC=CC34O[C@@H]5/C=C\CCC(C)OC(=O)C5[C@H]3C(=O)N(C(C)CO)[C@@H]4C2=O)cc1 (stereo partly specified) | -0.514 |
| Cc1ccc(C(C)CC(O)C2C=CC3C(=O)N(c4ccccc4)C(=O)C3N2Nc2ccc(C#N)cc2)o1 (stereo unspecified) | 0.539 |
| Cc1ccc(F)cc1S(=O)(=O)N[C@@H]1CCN(Cc2cccc3[nH]ccc23)C1 | -0.518 |
| O=C1C2C=CC(C(O)c3ccco3)N(Nc3ccccc3)C2C(=O)N1c1ccccc1 (stereo unspecified) | 0.878 |
| CCOC(=O)C1=CCC(c2ccco2)N(S(=O)(=O)c2ccc(C)cc2)C1 (stereo unspecified) | -0.0042 |
| O=C(NCCN1CCOCC1)[C@@H]1c2ccccc2C(=O)N(Cc2ccccc2)[C@H]1c1ccc(CO)cc1 | 0.82 |
| CCOC(=O)C1=C[C@@H](c2ccccc2)N(S(=O)(=O)c2ccc(C)cc2)[C@H]1c1ccccc1 | 0.753 |
| COCCOC(=O)N1C(=O)[C@@]2(c3cc(C#Cc4ccc(OC)cc4)ccc31)[C@H](c1ccc(OCCO)cc1)N1[C@H](c3ccccc3)[C@H](c3ccccc3)OC(=O)[C@H]1[C@@H]2C(=O)Nc1nc2ccccc2s1 | 0.533 |
| [N-]=[N+]=Nc1ccccc1C[C@]1(C(=O)O)N=C(c2ccc(OCCCO)cc2)O[C@H]1c1ccccc1N=[N+]=[N-] | 1.12 |

| Structure (SMILES) | composite z-score |
| --- | --- |
| CC=CC(O)C1C=CC2C(=O)NC(=O)C2N1Nc1ccccn1 (stereo unspecified) | -0.185 |
| CCOC(=O)C1=C[C@@H](C(C)(C)C)N(S(=O)(=O)c2ccc(C)cc2)[C@H]1c1ccccc1 | 1.22 |
| COC(=O)[C@@]1(Cc2ccc(F)cc2)[C@H]2c3cc(C(=O)N4CCCC4)n(CC4CC4)c3C[C@H]2CN1C(=O)c1ccccc1 | 1.3 |
| CO[C@H]1O[C@H](CO)[C@@H](OC(=O)Nc2ccc(C#N)cc2)[C@@H]2OC(=O)[C@H](Cc3cccc(Br)c3)C/C=C/C[C@@H](Cc3cccc(Br)c3)C(=O)O[C@@H]12 | 0.534 |
| COC(=O)[C@@]1(Cc2ccccc2)[C@H]2c3cc(C(=O)N(C)C)n(CCn4cc([N+](=O)[O-])nc4C)c3C[C@H]2CN1C(=O)c1ccccc1 | 0.436 |
| Cc1ccc(N2C(=O)c3ccccc3[C@](C)(C(=O)NCc3ccccc3)[C@@H]2c2ccc(CO)cc2)nc1 | 0.615 |
| COC(=O)[C@@]1(Cc2ccc(F)cc2)[C@H]2c3cc(C(=O)N4CCCC4)n(C)c3C[C@H]2CN1C(=O)c1ccccc1 | 1.22 |
| CC(C)C(=C=CC[C@@H](O)c1cccc(OCCO)c1)C[C@@H](O)c1ccccn1 | -0.315 |
| O=C(O)[C@H]1C[C@H]2C(=O)N[C@@H](Cc3ccccc3)C(=O)N2[C@H]1c1cccc(OCCO)c1 | 0.198 |
| COc1ccc([Si](C)(C)[C@@H]2[C@@H](CC(=O)N3Cc4ccccc4C[C@H]3CO)O[C@]3(C(=O)N(Cc4ccc(N5CCC5=O)cc4)c4ccccc43)[C@H]2C)cc1 | -0.1 |
| Cc1ccc([C@H]2C(C(=O)O)=C[C@@H](C(C)(C)C)N2S(=O)(=O)c2ccc(C)cc2)cc1 | 1.06 |
| CN1C(=O)[C@@]2(Cc3ccccc3)N=C(c3ccc(OCCCO)cc3)O[C@H]2c2ccccc21 | 1.02 |
| COCCCNC(=O)[C@@]1(Sc2ccc(C)cc2)CC(=O)N(C(C)C)[C@@H]1c1ccc(CO)cc1I | 0.836 |
| CC(C)C(=C=CC[C@@H](O)c1cccc(OCCO)c1)C[C@@H](O)COCc1ccccc1 | -0.118 |
| COC(=O)[C@@]1(Cc2ccccc2)[C@H]2c3cc(C(=O)N4CCCC4)n(CCSCCO)c3C[C@H]2CN1C(=O)c1ccccc1 | 1.2 |
| CCOC(=O)C1=C[C@@H](C(C)(C)C)N(S(=O)(=O)c2ccc(C)cc2)[C@H]1c1cccc(Cl)c1 | 0.182 |
| C=C[C@H](C)[C@H](OC(=O)Nc1ccc(OC)cc1)c1ccc(OCCO)cc1 | 0.931 |
| C[C@]1(C(=O)O)c2ccccc2C(=O)N(Cc2ccc(OC(F)(F)F)cc2)[C@H]1c1ccc(CO)cc1 | 1.01 |
